This note sets out measurements from PubChem BioAssay AID1159506 (National Center for Advancing Translational Sciences (NCATS), 2015).

In all, about 59,000 sequences were measured (the read-out: median about -0.00055, lowest 2% from about -2 on). This is one part of a sample in which the lowest values are shown more often than they occur.

This assay can be described thus: Identification of proteins required for the processing of the EWS-FLI1 nascent transcript.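 Further: robust z of luciferase light less the median z of siRNAs with the same seed.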 As to conditions: TC32 Ewing sarcoma NR0B1-luc vs CMV-luc (EWS-FLI1 target promoter against control promoter), 48 h; screened at 20 nM (by protocol). The essentials: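 TC32 Ewing sarcoma cells carrying NR0B1-promoter or CMV-promoter luciferase reporters were reverse-transfected with single siRNAs at 20 nM, three per gene genome-wide. Luminescence was read after 48 h and normalized to non-targeting controls.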
Consider UUAGUUCCAUGCCUUGCUC against ATP6V0A4, for which the seed-corrected z-score amounted to -0.497.
Sequence UAAUUGUGACACUUGUUCC against TSLP returned a seed-corrected z-score of -1.67.
In turn, UGCUGUUCUGUGCUGUUCC against ARID5A returned a seed-corrected z-score of -2.31.
In turn, AAAACACGUCGAAAUCUCC against RPL39 registered a seed-corrected z-score of 0.834.
The same measure for UACUUGUUGAGUGUCUCAG against CXCR1: -1.52; for AAAGCUGGAAUAAAUAGUC against DLX5: -0.397; for AAAUGAUUUAUAUCCCUGG against ABCC6P1: -14.5.
To UGCUGUAAUGAUGUACUCC against KIAA1549 belongs -1.71; to UCUUUAUCACGGUCAAAUG against GPALPP1, -0.108.
To UUCUUAACAUAGGGCAUGG against RRM2B belongs -0.284.
Consider UUUGUUACUUUGUCCAUUC against ARMC9, for which the seed-corrected z-score is -0.253.
To AAAGUUGCUGGUGUGCUCC against NUTM1 belongs -1.38.
The same measure for UUUUCAGUCUCACUAGUUU against MIPEPP3: 0.623; for UUCACCAUAAACACGAUCC against DPM1: 0.428; for UAAACCUCCACCUAAGAGC against ELP4: 0.275.
To AUAUGUGCAGUCUUCUCCC against LINC00200 belongs -0.44.
UGAGUUUCCGUACCACACC against PRDM12 showed a seed-corrected z-score of -2.92.
Take UCUCUCAUCAAUAUGCUCU against MTHFD2: the seed-corrected z-score was found to be 0.352.
The same measure for AAAGGAUCUCUCUGUAUUU against SNTN: 1.99; for UCUGAUGACUGUUUACAGC against ZNF180: 0.161; for AUAGAUCUUUAUAUAAGCC against ATL1: -0.744.
Regarding UUCCGGAACAUGAAGUGCC against DYRK1B, the seed-corrected z-score was -0.257.
Sequence UUAGCUGUGAGUGCUUUCC against TNFRSF11A gave a seed-corrected z-score of -2.35.
Turning to UGCGAAUCUGCUAGGAUGC against GLTSCR1L, the seed-corrected z-score came to 0.0332.
To UGUAGUAGAACUUCCUGGG against HS6ST1 belongs -1.42; to AAAGUGGACACCAUAGACC against HGD, 0.0682.
The same measure for UUUUAUUCGAAAUUCUGCA against ITGB1BP1: 0.195.
The same measure for UAGUAUCAAAUAUCCAGAC against TMEM60: 0.0266.
In the case of UAUUGUCCAAAUGCUCAGG against SALL1, the seed-corrected z-score was -0.159.
Take AUGGGAAUAGGAAAGUAUG against OR2M4: the seed-corrected z-score is -2.09.
To UAGUUGUCGAUGUAAACUC against MUC2 belongs -2.67; to UAGUGUACAAGGGUCAGGC against TSPAN17, 0.12; to UGUUCUUUAAGCCUUUCCA against BLOC1S5, -0.0488.
The same measure for UGAGGUUAAAGUGAGUAGC against VIT: -0.117; for UUUCUUACACCAUGAGACG against INTS4: -0.309; for UAAAGUAAAGAUGUCUUCC against NPIPA1: 0.0914.
To AUAGGGAUCUGAAAGUCCG against SYT4 belongs 0.582; to UCCGGUCAAACUUAGUGCC against AQR, -3.37.
Consider AACGAAAUAAAAGCUGUCC against CFAP69, for which the seed-corrected z-score is -0.411.
To UAUCGAACCAACCAGCAUC against MFSD4A belongs 1.1; to UUCGAUGAACUUCUUUUGC against BROX, 1.04.
The sequence UCCCGGGACAGCAUGUAGU against USP17L9P returned a seed-corrected z-score of 0.146.
The same measure for CAAUACUCCAGCAUCAGGC against OPA3: -2.35.
To UACAAGAAUAGUCACAAUG against OR5H1 belongs 0.319.
To UCUGUAUCAAUGAUUAAAC against ICE2 belongs 0.6.
With UUUGUUAGUCAGGUAUUCC against CCDC121, the seed-corrected z-score is 2.03.
To UGGGUAUGUAGUAAUCUCG against ADGB belongs -3.05; to AGACUGUAAAAGAUCUGUG against CCDC106, -0.709.
Regarding AAUCGUACACUCUCCGUAG against CHST2, the seed-corrected z-score is -1.01.
The same measure for UCACUUAGCAGGCUCUCUG against DDIT4L: -0.677; for ACCGUUAAACUUGUAAUCG against ZFYVE9: 0.0151.
To AUAGAUGCGAUCUAUGAGC against TRE17 belongs 0.156; to UGGUUGUACGCGAUGUCCG against FZD1, -3.54; to UGCUGCAAGAGGUUAUUCC against HAS1, 0.441.
The same measure for UAAUUGUCAGCUGAUUGUC against CDC6: -0.689; for UCACCGUUCCAUUCAAGUC against IKBKB: 0.0239; for UUUGGGAAAGUAGCUAUCA against LINC01124: -2.24.
The sequence AUUGGAGCAAGACUUUUAG against BDKRB1 returned a seed-corrected z-score of -0.291.
Sequence UUCAGCUAUAAAGUAAAGC against IL18 had a seed-corrected z-score of -13.
The same measure for AAGGCUCCAAUGAUAAGUG against NRG4: -0.154; for UCGCUUUCCUCCAGGGUAC against GNRH2: -0.382.
To AAAGCUGCGUCUUGUCUCG against LDLRAD2 belongs -3.83.
To UAAGAACCCACAGUAUUGA against FBLN2 belongs 0.31; to UAAAUAAUAUUGCACAUAC against FAM228A, 0.618; to UUGAAUUUAAGAGAAAGGA against NPR3, 0.283.
As to AUAGUCAGCUGUGCUCUGC against FLJ16423, the seed-corrected z-score was -0.343.
The same measure for UUAGCAUGCAAAAUCGCCC against CWC22: -3.73.
UAGGGUGAGUCAAUAAUGG against CSTF2T yielded a seed-corrected z-score of -0.0525.
The same measure for AUCUUUAUCAUUGGGCAGG against SCAF1: -0.941; for UUAUAAAUCCCUUUCACCG against CASP9: -0.324; for UAUGUCUUUCAGACUGACC against RPTN: -1.
The same measure for UUUCGGCACUGCAAAGUCG against ATP10A: 0.235.
The sequence UCCUGCUUCAUAUCUUCUG against C19orf66 had a seed-corrected z-score of -3.54.
To UUACUGAGGAAGUUUCUUU against CD99L2 belongs -0.781; to UCCCUGGUAAAGUAUAGUC against EGFEM1P, -1.34; to UUUCCGUCUGUCUUCUUCC against DCAF4, 0.00663.
To UUACUAAAGACUGACAACC against ZNF208 belongs -0.0968; to UACUGCUUCGUAUCUGUCC against PIH1D2, -2.13.
The same measure for AUAGGACUGACAGUGUUCA against STAC3: 1.13.
Sequence UUUCAUUCGGUGAAAGUCC against MTFR1L came in with a seed-corrected z-score of -0.547.
To UAAUUCACUAACUUCAAGC against SLC37A3 belongs 0.139.
The same measure for UGGGUGUCCAUUCUCGAGC against PPP1R18: 1.72; for UUUUGGGUGUGGACCUUGC against NPFF: 0.585.
To ACAGUGGAAACCUCACUUC against FOXP3 belongs 0.0552.
Regarding AUUCUUAUCCAUCCGAUCC against CTTN, the seed-corrected z-score is -0.272.
To UCAUUUUACCUCUUCCAUC against GADL1 belongs 0.676; to UCUGCUUCACCAGUUACUC against HNRNPH1, -2.08; to UGAUAAACCACAGCAACUC against TYMS, 1.01.
The same measure for UUUGAUACCUCCUUUACCC against HELB: 0.388; for UCUCUGCUAACGAUAACUC against PIWIL1: -0.0232; for UAACCUGCUCAAAAGAAUG against ACSL6: 0.714.
For UAAAGUACAGCUCGGUUUG against OOSP2, the seed-corrected z-score is 0.436.
The same measure for UUUGUUGAAGGUUUCACUG against ZMYND15: 1.4; for UCGAUAGUCAUCAAAGAUC against VWC2L: -2.99.
The same measure for UACUGGUAAAAGGUGUUCC against C6orf58: 0.5; for UGUUGUAGCACUUGGCUUU against IFITM5: -3.59.
To UCCUGGAGCAUAUCCGAGC against TMPRSS5 belongs 0.289.
Sequence UUGGUGACUGUGCGCAUCC against TACR2 came in with a seed-corrected z-score of -0.41.
The same measure for UACAGUGACGAGAAGUUCU against RALGDS: 0.583; for AAGCUUCUUAACUUCAUUC against RPL14P1: -3.84; for UACCCAUCAAAGCAAUCGC against LTBP1: -0.403.
To AUUGUGACUAUUAUGAGUC against MTND5P10 belongs -0.792; to UCAGUGACAACAUCACGGC against PPP2R5D, 0.201; to UCAUUUUCCUCAUAGGUGC against LAMB2, -0.564.
As for UGCUAGACAAUUCCACUUC against SLX4, the seed-corrected z-score worked out at -1.39.
To AGGCUGAUGACUCCUAUCC against SSTR3 belongs 0.317.
The same measure for AUUGGUAUCCUAACUAUUC against EFHD1: 0.876; for UCCGAAAGCACCACGAUGA against SIGIRR: 0.222; for ACUAGAAUCAAUAAGGAUG against TMEM243: -0.708.
Regarding AUCUGCAUAAACUCCACGC against SCGN, the seed-corrected z-score is -2.24.
To ACUGUAUAGAUUGUGAACC against KDM3B belongs 1.03; to UGAUUAACCAGUACUGAUG against C5orf42, 0.83.
The same measure for UUUCUUCCCAUGAUCUUUC against RALBP1: 0.057.
To UGUAUUUUAUGUCUCUCCC against PLAC8L1 belongs -0.115.
UUCUUACUCCAAUAUCUCC against WWC2 showed a seed-corrected z-score of -0.0295.
The same measure for UUUAUAUUCAAUGGGCUUC against FAM45A: -0.523.
The same measure for AUCUUGGUAACAAACUUGG against TRPV4: -3.43; for AUAGUUUAUAAGUCCUAUC against CGRRF1: 0.53; for UUGGUUAACCAGGUUCACC against LOC390282: -2.14.
To UUCCGGUACAAGAUAUUCC against QRSL1 belongs 0.059; to UAUGUAGUUAAGACCAUUC against IRS1, 0.431; to UUGAAUAGGAAGAGUAUCC against OMA1, 1.31.
Sequence UAGUUGGUGAGGAUCACGG against REN registered a seed-corrected z-score of -0.578.
To UCCUUGUCGAAAGAAGUGC against RMND5A belongs -3.27.
To UAGCUGUUCCUUGUAGUUG against NABP1 belongs 0.675; to UUGUCUCUCACUCAGAUUG against HOXB9, 0.619.
To UCCCUAACAAAGCAUGUAC against ISL1 belongs -0.138.
The sequence UAUUCGCACAGGCUGAUUC against BBS12 registered a seed-corrected z-score of 0.0215.
To AAAAGUCCUAGCAUAUUCC against ZER1 belongs 0.406.
The same measure for UACCGGUCGAGGCUGAUCA against HRH2: -2.03; for AAAGGAAAGAUGACAGUAU against OR4N5: 0.213.
In turn, UCUCGUAGAACAUUGCUGG against VPS53 had a seed-corrected z-score of -0.933.
For UGUGUCCCUCCCAAUCUCC against GGT2, the seed-corrected z-score came to 0.0675.
